Measured values from publication PMC7862700, “An all-to-all approach to the identification of sequence-specific readers for epigenetic DNA modifications on cytosine”.

Key:
Experiment in all cases: DAPPL (digital affinity profiling via proximity ligation, sequencing); 10 mM Tris-HCl pH 7.5, 50 mM NaCl, 1 mM DTT, 4% glycerol, room temperature, 30 min; GST-TFs on glutathione beads, 16-mer random dsDNA library, 0.1% formaldehyde crosslink after washing; high values mean tight binding
Conditions in all cases: protein: recombinant; tags: N-terminal GST; dsDNA, one strand shown
GABPA = target: T1, GABPA (Homo sapiens, UniProt Q06546 1-454)
T1 sequence: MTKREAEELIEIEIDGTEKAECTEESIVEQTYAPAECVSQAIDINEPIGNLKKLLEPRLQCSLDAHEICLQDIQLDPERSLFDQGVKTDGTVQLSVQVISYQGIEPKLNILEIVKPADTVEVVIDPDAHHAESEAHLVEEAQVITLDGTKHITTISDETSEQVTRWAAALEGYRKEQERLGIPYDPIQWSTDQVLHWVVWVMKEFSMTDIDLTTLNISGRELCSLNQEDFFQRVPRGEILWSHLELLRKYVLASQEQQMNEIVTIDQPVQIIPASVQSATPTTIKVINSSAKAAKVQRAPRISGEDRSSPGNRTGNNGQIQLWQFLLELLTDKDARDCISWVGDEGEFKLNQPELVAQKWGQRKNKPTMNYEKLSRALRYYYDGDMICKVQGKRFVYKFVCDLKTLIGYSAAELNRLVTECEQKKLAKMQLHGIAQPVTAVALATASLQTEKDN
Summary of the method: (§1)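 Pools were built from human transcription factors expressed in yeast as GST fusions, captured on glutathione beads and DNA-barcoded, along with a tag-only sample. Incubation with 200 nmole of a 16-mer random double-stranded DNA library lasted 30 min at room temperature in Tris/NaCl/DTT/glycerol buffer, and was followed by washing, 0.1% formaldehyde crosslinking, proximity ligation, PCR amplification and Illumina NextSeq500 sequencing. Binding signal is the quotient of each hexamer's read frequency for a factor and its frequency for the tag-only sample.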

EHF = target: T2, EHF (Homo sapiens, UniProt Q9NZC4 1-300)
T2 sequence: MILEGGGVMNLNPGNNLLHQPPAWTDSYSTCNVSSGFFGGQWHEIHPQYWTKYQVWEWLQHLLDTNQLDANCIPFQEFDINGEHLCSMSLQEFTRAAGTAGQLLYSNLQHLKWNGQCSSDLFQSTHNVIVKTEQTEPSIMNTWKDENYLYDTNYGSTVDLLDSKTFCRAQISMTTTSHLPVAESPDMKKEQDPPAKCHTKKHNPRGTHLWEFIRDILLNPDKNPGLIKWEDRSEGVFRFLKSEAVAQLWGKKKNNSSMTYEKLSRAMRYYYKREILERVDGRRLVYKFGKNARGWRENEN
Summary of the method: as §1

ELK3 = target: T3, ELK3 (Homo sapiens, UniProt P41970 1-407)
T3 sequence: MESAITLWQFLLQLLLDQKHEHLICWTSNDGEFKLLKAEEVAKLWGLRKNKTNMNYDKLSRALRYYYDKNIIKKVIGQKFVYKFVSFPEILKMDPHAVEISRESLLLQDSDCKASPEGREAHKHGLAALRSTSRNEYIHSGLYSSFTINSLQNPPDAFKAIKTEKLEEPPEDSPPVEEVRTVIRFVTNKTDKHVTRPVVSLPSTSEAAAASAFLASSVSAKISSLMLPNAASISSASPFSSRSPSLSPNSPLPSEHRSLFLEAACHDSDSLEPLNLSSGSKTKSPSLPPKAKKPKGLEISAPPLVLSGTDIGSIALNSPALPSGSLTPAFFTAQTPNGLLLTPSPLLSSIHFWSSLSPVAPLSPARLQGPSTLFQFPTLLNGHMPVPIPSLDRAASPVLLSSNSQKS
Summary of the method: as §1

ELF4 = ELF4 (Homo sapiens, UniProt Q99607 1-663)
Sequence of ELF4 (Q99607 whole entry): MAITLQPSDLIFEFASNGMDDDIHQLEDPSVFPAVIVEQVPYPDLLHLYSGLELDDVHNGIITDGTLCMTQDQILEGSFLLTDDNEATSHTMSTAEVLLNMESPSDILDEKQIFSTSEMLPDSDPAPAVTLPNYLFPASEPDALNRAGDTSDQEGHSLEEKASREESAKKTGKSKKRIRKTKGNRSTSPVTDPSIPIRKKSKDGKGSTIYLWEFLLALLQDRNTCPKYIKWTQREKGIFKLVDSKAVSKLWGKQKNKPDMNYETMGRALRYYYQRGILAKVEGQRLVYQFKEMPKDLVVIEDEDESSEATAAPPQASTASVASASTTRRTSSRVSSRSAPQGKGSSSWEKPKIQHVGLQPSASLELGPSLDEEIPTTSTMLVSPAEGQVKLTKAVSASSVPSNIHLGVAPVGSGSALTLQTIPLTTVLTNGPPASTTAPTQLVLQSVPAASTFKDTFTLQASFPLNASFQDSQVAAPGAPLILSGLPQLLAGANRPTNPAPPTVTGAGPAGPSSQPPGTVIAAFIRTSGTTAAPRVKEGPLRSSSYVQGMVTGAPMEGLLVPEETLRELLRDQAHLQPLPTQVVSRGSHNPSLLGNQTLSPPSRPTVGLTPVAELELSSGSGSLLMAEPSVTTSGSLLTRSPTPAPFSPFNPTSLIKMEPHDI
Summary of the method: as §1

ETV7 = target: T4, ETV7 (Homo sapiens, UniProt Q9Y603 1-341)
T4 sequence: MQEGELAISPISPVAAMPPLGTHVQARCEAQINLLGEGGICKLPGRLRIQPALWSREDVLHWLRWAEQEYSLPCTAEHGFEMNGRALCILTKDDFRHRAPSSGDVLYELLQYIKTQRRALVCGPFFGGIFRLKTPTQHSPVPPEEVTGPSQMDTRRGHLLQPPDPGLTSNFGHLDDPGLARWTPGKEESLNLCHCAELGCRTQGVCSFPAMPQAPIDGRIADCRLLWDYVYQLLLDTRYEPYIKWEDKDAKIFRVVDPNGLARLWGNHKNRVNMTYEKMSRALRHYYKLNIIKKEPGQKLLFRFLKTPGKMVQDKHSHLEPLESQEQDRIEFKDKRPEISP
Summary of the method: as §1

ELK1 = target: T5, ELK1 (Homo sapiens, UniProt P19419 1-428)
T5 sequence: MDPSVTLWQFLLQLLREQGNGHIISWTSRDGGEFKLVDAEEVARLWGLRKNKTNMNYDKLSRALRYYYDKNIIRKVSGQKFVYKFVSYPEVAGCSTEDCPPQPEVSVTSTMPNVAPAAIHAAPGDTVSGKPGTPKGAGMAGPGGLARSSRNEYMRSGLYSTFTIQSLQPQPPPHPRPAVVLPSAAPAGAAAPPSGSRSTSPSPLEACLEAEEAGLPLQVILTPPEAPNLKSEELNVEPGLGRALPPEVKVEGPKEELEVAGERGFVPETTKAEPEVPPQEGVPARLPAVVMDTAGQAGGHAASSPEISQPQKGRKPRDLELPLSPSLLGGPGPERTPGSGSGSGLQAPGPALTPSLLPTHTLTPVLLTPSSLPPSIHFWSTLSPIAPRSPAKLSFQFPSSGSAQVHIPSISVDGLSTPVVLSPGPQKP
Summary of the method: as §1

ERG = target: T6, ERG (Homo sapiens, UniProt P11308 1-479)
T6 sequence: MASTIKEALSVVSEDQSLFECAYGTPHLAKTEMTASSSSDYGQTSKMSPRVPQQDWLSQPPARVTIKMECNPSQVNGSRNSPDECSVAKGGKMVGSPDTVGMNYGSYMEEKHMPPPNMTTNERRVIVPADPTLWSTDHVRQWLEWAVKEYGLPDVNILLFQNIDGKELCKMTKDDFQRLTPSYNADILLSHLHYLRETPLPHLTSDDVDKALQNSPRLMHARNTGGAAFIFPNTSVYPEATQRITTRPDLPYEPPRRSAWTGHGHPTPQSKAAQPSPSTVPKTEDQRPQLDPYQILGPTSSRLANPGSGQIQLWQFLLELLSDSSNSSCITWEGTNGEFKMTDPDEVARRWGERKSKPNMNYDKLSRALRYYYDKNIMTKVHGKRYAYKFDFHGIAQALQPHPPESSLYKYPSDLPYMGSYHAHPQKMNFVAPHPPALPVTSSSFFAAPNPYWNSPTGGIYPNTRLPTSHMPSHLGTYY
Summary of the method: as §1

ELK4 = target: T7, ELK4 (Homo sapiens, UniProt P28324-2 1-405)
T7 sequence: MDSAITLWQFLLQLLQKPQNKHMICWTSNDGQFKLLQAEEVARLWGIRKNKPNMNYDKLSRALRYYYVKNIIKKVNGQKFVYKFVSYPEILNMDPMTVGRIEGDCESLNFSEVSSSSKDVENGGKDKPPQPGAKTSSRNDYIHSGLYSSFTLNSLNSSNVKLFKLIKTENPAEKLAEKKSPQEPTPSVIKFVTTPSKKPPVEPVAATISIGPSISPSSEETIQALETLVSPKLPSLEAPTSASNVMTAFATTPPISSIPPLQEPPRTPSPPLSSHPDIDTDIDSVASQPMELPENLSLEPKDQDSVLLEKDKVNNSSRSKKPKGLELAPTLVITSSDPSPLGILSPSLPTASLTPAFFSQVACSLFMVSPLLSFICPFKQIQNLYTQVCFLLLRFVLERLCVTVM
Summary of the method: as §1

ELF3 = target: T8, ELF3 (Homo sapiens, UniProt P78545 1-371)
T8 sequence: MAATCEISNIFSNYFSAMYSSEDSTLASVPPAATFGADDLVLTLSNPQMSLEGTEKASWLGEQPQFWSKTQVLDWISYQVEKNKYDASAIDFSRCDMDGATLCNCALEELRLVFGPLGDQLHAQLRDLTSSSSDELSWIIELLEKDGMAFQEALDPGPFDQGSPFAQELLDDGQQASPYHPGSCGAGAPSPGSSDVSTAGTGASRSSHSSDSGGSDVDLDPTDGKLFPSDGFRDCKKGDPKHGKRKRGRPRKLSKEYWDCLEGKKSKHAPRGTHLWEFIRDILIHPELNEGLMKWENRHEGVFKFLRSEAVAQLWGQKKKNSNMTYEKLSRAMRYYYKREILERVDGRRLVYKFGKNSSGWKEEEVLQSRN
Summary of the method: as §1

CRX = CRX (Homo sapiens, UniProt O43186 1-299)
Sequence of CRX (O43186 whole entry): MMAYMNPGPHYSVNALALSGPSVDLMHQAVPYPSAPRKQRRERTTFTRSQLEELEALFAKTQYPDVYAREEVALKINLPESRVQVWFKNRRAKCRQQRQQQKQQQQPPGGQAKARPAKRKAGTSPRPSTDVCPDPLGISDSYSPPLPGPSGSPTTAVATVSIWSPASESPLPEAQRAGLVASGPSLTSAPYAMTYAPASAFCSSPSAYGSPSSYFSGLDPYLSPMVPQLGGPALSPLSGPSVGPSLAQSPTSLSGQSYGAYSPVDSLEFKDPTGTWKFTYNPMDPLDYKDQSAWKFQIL
Summary of the method: as §1

ETV1 = ETV1 (Homo sapiens, UniProt P50549 1-477)
Sequence of ETV1 (P50549 whole entry): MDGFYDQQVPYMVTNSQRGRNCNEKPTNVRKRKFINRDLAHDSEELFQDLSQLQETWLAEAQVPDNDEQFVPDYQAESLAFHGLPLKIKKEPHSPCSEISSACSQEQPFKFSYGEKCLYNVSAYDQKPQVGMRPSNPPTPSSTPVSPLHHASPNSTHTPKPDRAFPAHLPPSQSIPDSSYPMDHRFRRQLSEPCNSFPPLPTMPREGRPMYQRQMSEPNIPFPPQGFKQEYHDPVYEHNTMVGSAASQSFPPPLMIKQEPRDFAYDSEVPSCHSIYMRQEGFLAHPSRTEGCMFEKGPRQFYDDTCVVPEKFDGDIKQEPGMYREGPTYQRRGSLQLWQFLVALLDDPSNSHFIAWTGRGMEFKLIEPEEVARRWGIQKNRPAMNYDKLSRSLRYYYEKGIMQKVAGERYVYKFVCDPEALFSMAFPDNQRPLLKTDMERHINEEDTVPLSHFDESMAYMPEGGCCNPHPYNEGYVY
Summary of the method: as §1

ERF = target: T9, ERF (Homo sapiens, UniProt P50548 1-548)
T9 sequence: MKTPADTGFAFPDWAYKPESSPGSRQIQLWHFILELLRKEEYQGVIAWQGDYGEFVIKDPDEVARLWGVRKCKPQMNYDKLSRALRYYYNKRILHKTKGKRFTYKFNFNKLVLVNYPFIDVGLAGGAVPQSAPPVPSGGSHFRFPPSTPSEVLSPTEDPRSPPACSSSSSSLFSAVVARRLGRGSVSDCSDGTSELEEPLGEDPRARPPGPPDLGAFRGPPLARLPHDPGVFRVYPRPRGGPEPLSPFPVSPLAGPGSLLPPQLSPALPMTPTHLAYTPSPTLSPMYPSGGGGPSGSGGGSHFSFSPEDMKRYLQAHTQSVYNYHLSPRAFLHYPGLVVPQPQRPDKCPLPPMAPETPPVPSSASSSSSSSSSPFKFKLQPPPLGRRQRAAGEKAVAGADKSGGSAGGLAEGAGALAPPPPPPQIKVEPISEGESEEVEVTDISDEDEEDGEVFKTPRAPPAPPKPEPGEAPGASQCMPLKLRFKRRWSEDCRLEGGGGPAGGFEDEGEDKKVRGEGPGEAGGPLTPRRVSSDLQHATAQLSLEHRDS
Summary of the method: as §1

SPDEF = target: T10, SPDEF (Homo sapiens, UniProt O95238 1-335)
T10 sequence: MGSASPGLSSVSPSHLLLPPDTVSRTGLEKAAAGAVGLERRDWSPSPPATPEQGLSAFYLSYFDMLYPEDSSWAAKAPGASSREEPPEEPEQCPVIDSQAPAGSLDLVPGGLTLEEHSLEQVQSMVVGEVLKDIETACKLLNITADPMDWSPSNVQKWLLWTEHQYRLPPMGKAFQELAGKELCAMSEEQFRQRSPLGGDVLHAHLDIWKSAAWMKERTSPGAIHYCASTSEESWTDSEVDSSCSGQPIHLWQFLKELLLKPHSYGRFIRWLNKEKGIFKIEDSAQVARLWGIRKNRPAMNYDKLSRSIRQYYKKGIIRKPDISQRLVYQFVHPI
Summary of the method: as §1

ETV3 = target: T11, ETV3 (Homo sapiens, UniProt P41162-2 1-143)
T11 sequence: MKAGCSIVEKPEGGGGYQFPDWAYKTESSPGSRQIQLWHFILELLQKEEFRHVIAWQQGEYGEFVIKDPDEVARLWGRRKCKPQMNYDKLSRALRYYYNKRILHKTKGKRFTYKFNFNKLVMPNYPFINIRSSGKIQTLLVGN
Summary of the method: as §1

FEV = target: T12, FEV (Homo sapiens, UniProt Q99581 1-238)
T12 sequence: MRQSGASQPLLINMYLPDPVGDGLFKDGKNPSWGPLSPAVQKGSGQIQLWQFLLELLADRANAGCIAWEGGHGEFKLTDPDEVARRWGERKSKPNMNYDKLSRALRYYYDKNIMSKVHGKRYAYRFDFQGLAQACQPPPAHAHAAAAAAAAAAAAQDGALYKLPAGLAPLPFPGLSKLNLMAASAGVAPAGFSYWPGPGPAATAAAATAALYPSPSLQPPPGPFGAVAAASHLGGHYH
Summary of the method: as §1

SPIB = SPIB (Homo sapiens, UniProt Q01892 1-262)
Sequence of SPIB (Q01892 whole entry): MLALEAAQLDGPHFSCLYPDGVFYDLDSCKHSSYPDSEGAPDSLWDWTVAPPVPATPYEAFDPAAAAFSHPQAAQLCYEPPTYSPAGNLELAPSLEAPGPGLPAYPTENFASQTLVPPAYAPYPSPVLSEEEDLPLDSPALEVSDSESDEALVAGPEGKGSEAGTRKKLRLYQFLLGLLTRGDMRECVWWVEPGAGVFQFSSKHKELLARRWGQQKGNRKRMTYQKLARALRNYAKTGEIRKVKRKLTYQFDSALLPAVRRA
Summary of the method: as §1

**Q.** For GCATAC, which binding signal (GABPA) is on record?
**A.** 1.01 fold enrichment (6-mer frequency, TF over GST control)

**Q.** And the binding signal (EHF)?
**A.** 1.01 fold enrichment (6-mer frequency, TF over GST control)

**Q.** What about the binding signal (ELK3) of the same sequence?
**A.** 1.05 fold enrichment (6-mer frequency, TF over GST control)

**Q.** And the binding signal (ELF4)?
**A.** 1.01 fold enrichment (6-mer frequency, TF over GST control)

**Q.** And the binding signal (ETV7)?
**A.** 1 fold enrichment (6-mer frequency, TF over GST control)

**Q.** For GTCACC, which binding signal (ELF4) is on record?
**A.** 1.01 fold enrichment (6-mer frequency, TF over GST control)

**Q.** With TTGAAG as the sequence, how does the binding signal (ELK1) read?
**A.** 1.06 fold enrichment (6-mer frequency, TF over GST control)

**Q.** And the binding signal (ERG)?
**A.** 1.02 fold enrichment (6-mer frequency, TF over GST control)

**Q.** And the binding signal (ELK4)?
**A.** 1.09 fold enrichment (6-mer frequency, TF over GST control)

**Q.** And the binding signal (ELF3)?
**A.** 1.07 fold enrichment (6-mer frequency, TF over GST control)

**Q.** And the binding signal (CRX)?
**A.** 1.03 fold enrichment (6-mer frequency, TF over GST control)

**Q.** And the binding signal (ETV1)?
**A.** 1.01 fold enrichment (6-mer frequency, TF over GST control)

**Q.** What about the binding signal (ERF) of the same sequence?
**A.** 1.01 fold enrichment (6-mer frequency, TF over GST control)

**Q.** What about the binding signal (SPDEF) of the same sequence?
**A.** 1.03 fold enrichment (6-mer frequency, TF over GST control)

**Q.** What about the binding signal (ETV3) of the same sequence?
**A.** 1.02 fold enrichment (6-mer frequency, TF over GST control)

**Q.** What does the source list for GCCACC?
**A.** binding signal (FEV): 1.01 fold enrichment (6-mer frequency, TF over GST control); binding signal (ELF4): 1 fold enrichment (6-mer frequency, TF over GST control); binding signal (ELK4): 1.03 fold enrichment (6-mer frequency, TF over GST control)

**Q.** CCGCGG was tested. Which binding signal (SPIB) did it give?
**A.** 1.04 fold enrichment (6-mer frequency, TF over GST control)

**Q.** And the binding signal (ELF4)?
**A.** 1.01 fold enrichment (6-mer frequency, TF over GST control)
